Source: PubChem
Most compounds without a hit are left out; they make up all but 3.5% or so of the library.
GPR151 ag: activators of human GPR151. Q8TDV0. activation, % at 11.2 µM. actives 1% (n = 650,000). PathHunter beta-arrestin GPR151 cells, luminescence. AID 1508602; in the data active means activation above about 4.9%;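 further: 0% = median of compound wells and 100% = cells with positive control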
Target sequence (Q8TDV0 whole entry, looked up): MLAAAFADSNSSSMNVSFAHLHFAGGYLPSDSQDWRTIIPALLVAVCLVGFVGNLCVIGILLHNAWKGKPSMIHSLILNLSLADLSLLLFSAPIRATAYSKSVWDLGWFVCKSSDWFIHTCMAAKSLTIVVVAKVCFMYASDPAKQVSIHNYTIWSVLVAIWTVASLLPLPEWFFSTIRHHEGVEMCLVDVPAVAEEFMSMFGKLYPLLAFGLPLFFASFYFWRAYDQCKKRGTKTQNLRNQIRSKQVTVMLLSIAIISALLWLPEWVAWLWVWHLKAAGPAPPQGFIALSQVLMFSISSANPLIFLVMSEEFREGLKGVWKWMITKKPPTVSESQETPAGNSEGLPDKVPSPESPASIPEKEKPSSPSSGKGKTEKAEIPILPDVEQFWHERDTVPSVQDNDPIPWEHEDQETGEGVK
FBW7 act: activators of human E3 ligase FBW7; actives 0.13% (n = 650,000); AlphaScreen FBW7–phospho-cyclin E peptide binding, activator screen; normalized activity (activation), % at 26.1 µM; Q969H0; in the data active means normalized activity above about 1.9%;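 further: purified mutant Fbw7 with reduced substrate affinity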
TEAD-YAP block: TEAD-YAP interaction inhibition. HEK-TIYL cells, TEAD-Gal4/YAP UAS-luciferase luminescence. inhibition, % at 9.12 µM. actives 1.4% (n = 640,000). AID 1259422; in the data active means inhibition above about 32%;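 further: 0% = median of test compound wells and 100% = reference inhibitor wells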
MITF primary: blocks human microphthalmia-associated transcription factor. O75030. AlphaScreen MITF homodimerization, bead proximity signal. inhibition, % at 2.6 µM. actives 0.91% (n = 650,000); in the data active means inhibition above about 50%;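 further: 0% = vehicle wells with protein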
The depositor's hits bear a star; . = no result given.

SMILES | GPR151 ag | FBW7 act | TEAD-YAP block | MITF primary
COc1ccc(NC(=S)Nc2ccc(C(C)=O)cc2)cc1 | 0 | 0 | -20 | 8
COc1ccc(C2CC(=O)C3=C(C2)NC(C)=C(C(=O)OC2CCCCC2)C3c2cccc([N+](=O)[O-])c2)cc1OC (stereo unspecified) | -1 | 0 | 35* | 11
Cc1ccc(C(=O)N2CCN3C(=O)[C@@H]([C@H](C)O)NC(=O)[C@H]3C2)cc1 | -1 | 0 | -7 | 11
CCOc1ccc(OCC)c(NS(=O)(=O)c2c[nH]c(C(=O)OC)c2)c1 | -1 | 0 | 53* | -7
CC(C)C(=O)N1c2ccccc2C(N(C(=O)c2ccc(F)cc2)c2ccccc2)CC1C (stereo unspecified) | 2 | 0 | -1 | -8
O=C(CCl)Nc1ccccc1C(=O)O | -2 | 0 | 11 | -3
Fc1ccc(OCCn2cc(C(=S)N3CCCC3)c3ccccc32)cc1 | 1 | 0 | 4 | 4
CC(=O)Oc1ccc2cc(NC(=O)c3cccc(C)c3)c(=O)oc2c1 | -3 | 0 | 38* | 4
COc1cc(Nc2cc(N3CCC(C)CC3)c3noc4c3c2C(=O)c2ccccc2-4)cc(OC)c1OC | 3 | 0 | 43* | 39
CC(C)(C)c1nn2cnnc2n(/N=C/c2ccccc2I)c1=O | 2 | 0 | 3 | -1
Cc1cc(C(=O)CSc2nnc3ccccn23)c(C)n1Cc1ccccc1 | -3 | 0 | 64* | 1
O=C(CN1CCOCC1)N/N=C/c1c(O)ccc2ccccc12 | 0 | -2 | 36* | 18
Cc1cc(/C=C2\C(=O)NC(=O)N(c3ccc(F)cc3)C2=O)c(C)n1C1CC1 | -1 | 0 | -3 | 3
COC(=O)C1=C(C)N(C)C(=O)/C1=C\c1cccc(Cl)c1 | 2 | 0 | -1 | -8
CCOc1ccc(C2=NC(c3ccc(OC)c(Br)c3)NC(c3cccc(OCC)c3O)C2)cc1 (stereo unspecified) | -1 | 0 | -10 | -2
CC(C)(C)c1ccc(C2CC(=O)C=C(O)C2)cc1 (stereo unspecified) | 1 | 1 | 54* | 18
Cc1noc(C)c1CCC(=O)N1CCC(C(=O)Nc2cccc(-c3ccco3)c2)CC1 | 0 | 0 | 34* | 0
Cc1c2c(=O)n(-c3nc4ccccc4s3)[nH]c2cc(=O)n1Cc1ccccc1Cl | 0 | 0 | 9 | 91*
C=CCOc1ccc(/C=N/NC(=O)CSCc2ccc([N+](=O)[O-])cc2)cc1OC | -1 | 0 | -4 | 0
COc1cc(-c2cccc3cnc(Nc4ccc(-n5cnc(C)n5)cc4)nc23)ccn1 | 1 | 0 | 14 | 28
CC(=O)Nc1ccc(C2=N/C(=C/c3ccc(OCc4ccccc4)cc3)C(=O)O2)cc1 | 1 | 0 | 43* | 1
COc1cc(/C=N/O)ccc1OCc1ccccc1F | -4 | 0 | 38* | -13
Cc1cc(N/N=C/c2cccc([N+](=O)[O-])c2)nc(-c2ccccc2O)n1 | 0 | 0 | 2 | 12
Cc1ccc(C2C3=C(Nc4c2c(=O)[nH]c(=O)n4C)c2ccccc2C3=O)cc1 (stereo unspecified) | -1 | 0 | 1 | -2
CN1CCN(c2nc3c(c(=O)n(C)c(=O)n3C)n2CC(N)=O)CC1 | 1 | 0 | 5 | 10
SMILES | GPR151 ag | FBW7 act | TEAD-YAP block | MITF primary
O=C(CCCCC(=O)N/N=C/c1ccccc1O)N/N=C/c1ccccc1O | 1 | -1 | 40* | 7
Cc1cccc(NC(=O)CCc2csc(NC(=O)c3ccc(F)cc3)n2)c1C | 2 | 0 | 40* | 3
O=C(CN1CCCC1)Nc1ccccc1N1CCOCC1 | -1 | 0 | 0 | 34
CCC(=O)N(CCCO)Cc1cc2ccc(C)cc2[nH]c1=O | -1 | 1 | 36* | 1
Cc1cc(/C=C(\C#N)C(=O)OCC(=O)NCc2cccs2)c(C)n1CC(C)C | -2 | 0 | 49* | 9
O=C(COc1ccc(C(F)(F)F)cc1[N+](=O)[O-])Nc1ccc(Cl)cc1 | 0 | 0 | -14 | -2
O=C(CCl)Nc1ccc2c(c1)OC(F)(F)O2 | 1 | 0 | 37* | 15
O=C1C(=O)C(c2ccccc2)C(=O)C1c1ccccc1 (stereo unspecified) | 1 | 0 | 5 | 18
O=C(N/N=C\c1cc(Br)ccc1F)c1ccc(=O)[nH]n1 | 1 | 0 | -11 | -6
COc1cccc(N=C2NC(=O)/C(=C/c3ccc(OC)c(OC)c3)S2)c1 | -1 | 0 | 48* | -6
O=C1CCCN1CCCNc1nc(Nc2ccc(N3CCOCC3)cc2)c2ncn(-c3ccsc3)c2n1 | 0 | 0 | 47* | 19
Cc1nnc(NC(=O)c2cnc(Cl)c(Cl)c2)s1 | 0 | 0 | -2 | -7
Cc1ccc(-n2c(SCc3cccc(C)c3)nc3[nH]ncc3c2=O)cc1 | 0 | 1 | 4 | 19
COc1ccc(/C=C2/NC(=O)N(c3cccc(Cl)c3)C2=O)cc1 | 0 | 0 | -12 | -5
c1ccc(Nc2nc3nonc3nc2Nc2ccccc2)cc1 | 0 | 0 | 36* | 14
O=C(N/N=C/c1cc(I)ccc1O)c1ccccc1O | 0 | 0 | 67* | -10
CCOc1ccc(S(=O)(=O)N2CCN(CC(O)c3ccccc3)CC2)cc1 (stereo unspecified) | -1 | 0 | -6 | -3
COCCNC(=O)c1ccc2c(=O)n(Cc3ccco3)c(SCc3ccc(F)cc3Cl)nc2c1 | 4 | 0 | 9 | -4
Cc1ccc(/C=C2/CN(C)C/C(=C/c3ccc(C)o3)C2=O)o1 | 0 | 0 | 2 | 0
CCC1=NN(C(=O)c2ccccc2O)C(O)(c2ccccc2)C1 (stereo unspecified) | -1 | 0 | 46* | 1
O=[N+]([O-])c1ccccc1S(=O)(=O)N1CCN(Cc2ccccc2)CC1 | -1 | 0 | -11 | 1
COC(=O)Nc1ccc(S(=O)(=O)N2CCCc3ccccc32)cc1 | 2 | 0 | 56* | 7
COc1cccc(CN2CCN(Cc3cccc(-n4cccn4)c3)CC2CCO)c1 (stereo unspecified) | 0 | 0 | 2 | -13
O=C(COc1ccccc1)NC(c1ccco1)c1cc(Cl)c2cccnc2c1O (stereo unspecified) | -1 | 0 | 85* | 25
CC1(C)CC(=O)c2cnc3c(-c4ccc(Cl)cc4)cnn3c2C1 | 0 | 0 | 57* | 0
SMILES | GPR151 ag | FBW7 act | TEAD-YAP block | MITF primary
CCNc1cc(N2CCC3(CC2)OCCO3)c2noc3c2c1C(=O)c1ccccc1-3 | 1 | -1 | 39* | 21
CCOC(=O)c1cccc2c1N[C@@H](c1ccc(C(=O)O)cc1)[C@H]1CC=C[C@@H]21 | 0 | -1 | 8 | 76*
COc1cc([N+](=O)[O-])cc(/C=N/NC(=O)c2ccncc2)c1O | -1 | -1 | 5 | 83*
Cc1ccc(C2=NNC(c3ccc(O)cc3O)S2)cc1 (stereo unspecified) | -1 | 1 | 80* | 10
N#C/C(=C\c1ccc(-c2nc3ccccc3s2)o1)C(N)=O | -2 | 0 | -40 | 9
CN(C)c1ccc(/C=C(\C#N)c2nc3ccccc3s2)o1 | 0 | 0 | 53* | -4
O=CN1CCN(Cc2coc3c(Cl)cc(Cl)cc3c2=O)CC1 | 0 | 0 | 5 | 33
CC(C)[C@@H](CO)Nc1ccc2ncc(-c3cccc(Cl)c3)n2n1 | 0 | 2.0* | 5 | -2
NCCCC[C@@H]1NC(=O)[C@@H]2C[C@H](NCc3sc4ccccc4c3Cl)CN2C1=O | -1 | 0 | 33* | 5
Cc1nc(C)c(-c2ccc(SCC(=O)Nc3ccc([N+](=O)[O-])cc3)nn2)s1 | 1 | 0 | 47* | 2
CCOC(=O)c1[nH]c(C)c(C(=O)Nc2cccc(Cl)c2)c1C | 0 | 0 | 46* | -22
